Compound activity: PubChem BioAssay, National Center for Advancing Translational Sciences (NCATS)
ELG1 repair inh: ELG1-dependent DNA repair inhibition. hit rate 2.3% among 330,000. AID 504467. Potency, µM (doses to about 46.1 µM), without a hit: top-dose activity change, negative = inhibition, most hits filed as inhibitors. HEK293T ELG1-luciferase reporter, luminescence, 16 h; DNA damage induced by 5-fluorouridine; note: potency is the fitted concentration of half-maximal effect; % is set by controls: 0 for no effect and ±100 for the full control effect; nearly all actives have a fitted effect of over 55% in size
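Cells (2,000 per well) received 5-fluorouridine plus test compound or DMSO and were incubated 16 hr at 37 °C, 5% CO2. Luciferase activity was read by luminescence 30 min after ONE-Glo addition; signal suppression marked inhibition of damage-induced ELG1 function.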
FUS yeast rescue: suppressors of FUS proteinopathy in yeast. Potency, µM (titrated, usually from 76.6 µM), most hits filed as activators. hit rate 0.24% among 390,000. AID 1347120. S. cerevisiae FUS-expressing, growth rescue, OD600, 24 h;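 note: potency is the fitted concentration of half-maximal effect; plate controls were DMSO vehicle for no effect and reference control for full effect; nearly all actives have a fitted effect of over 55% in size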
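FUS-expressing yeast, raffinose-pregrown, induced in 2% galactose minimal medium at OD 0.005; compounds in a dilution series, 24hr at 30C. Growth restoration read as absorbance at 600 nm. CP55940 positive control, DMSO negative.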
TRPV1 PAM: potentiators of human vanilloid receptor 1 (TRPV1). Q8NER1. TRPV1-expressing cells, Fluo-8 calcium influx, capsaicin EC20 potentiation. potentiation, % at 8.33 µM. hit rate 0.02% among 320,000; in the data active = potentiation above about 80%; inconclusive = between about 30% and that limit; note: 0% is about no effect
Target sequence (Q8NER1 whole entry, looked up): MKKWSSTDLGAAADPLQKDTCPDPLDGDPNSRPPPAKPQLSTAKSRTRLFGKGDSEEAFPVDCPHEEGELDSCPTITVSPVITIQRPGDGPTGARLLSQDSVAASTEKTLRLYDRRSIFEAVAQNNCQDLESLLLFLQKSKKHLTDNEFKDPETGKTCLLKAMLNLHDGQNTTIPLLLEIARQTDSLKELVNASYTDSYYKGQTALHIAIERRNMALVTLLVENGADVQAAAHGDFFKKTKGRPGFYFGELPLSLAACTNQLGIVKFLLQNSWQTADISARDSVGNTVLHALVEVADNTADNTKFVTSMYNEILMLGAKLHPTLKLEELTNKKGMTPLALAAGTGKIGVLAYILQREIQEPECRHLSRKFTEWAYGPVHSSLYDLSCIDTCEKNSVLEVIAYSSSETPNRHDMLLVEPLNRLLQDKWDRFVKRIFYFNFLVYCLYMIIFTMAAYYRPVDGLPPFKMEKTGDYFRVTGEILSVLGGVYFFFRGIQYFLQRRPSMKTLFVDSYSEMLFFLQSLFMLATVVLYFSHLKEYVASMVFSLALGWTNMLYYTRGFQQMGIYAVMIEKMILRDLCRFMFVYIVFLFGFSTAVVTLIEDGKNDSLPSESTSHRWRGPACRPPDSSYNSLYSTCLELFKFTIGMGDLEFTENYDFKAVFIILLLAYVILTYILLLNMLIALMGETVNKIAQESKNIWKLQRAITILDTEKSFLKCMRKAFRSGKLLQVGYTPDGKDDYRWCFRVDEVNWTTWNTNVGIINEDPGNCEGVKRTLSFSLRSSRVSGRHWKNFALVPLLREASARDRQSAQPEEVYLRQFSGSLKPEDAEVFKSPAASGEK
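TRPV1-expressing cells were cultured overnight at 35.5C and loaded with Fluo-8 calcium dye for 40 to 90 min at room temperature. After a 10 s baseline, compound was added and calcium influx was read kinetically for 3 min (ex 480/em 520 nm).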
TRPV1 agonist: human TRPV1 agonism. TRPV1-expressing cells, Fluo-8 calcium influx, agonist mode. activation, % at 8.33 µM. hit rate 0.19% among 320,000. AID 540275; in the data active = activation above about 80%; inconclusive = between about 30% and that limit; note: 0% is about no effect
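TRPV1-expressing cells were cultured overnight at 35.5C and loaded with Fluo-8 calcium dye for 40 to 90 min at room temperature. After a 10 s baseline, compound was added and calcium influx was read kinetically for 3 min (ex 480/em 520 nm).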
Giardia killer: kills Giardia lamblia | Giardia lamblia trophozoite viability | activity change, % at 7.66 µM, hits read low | hit rate 0.15% among 340,000 | AID 540267; in the data active = activity change below about -80%; inconclusive = between about -30% and that limit;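 note: parasites exposed to compound for two days anaerobically before the ATP read; % is set by controls: 0 for no effect and ±100 for the full control effect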
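Trophozoites 100 cells/well + cpd; 48 hrs, 37 deg C, anaerobic. ATPLite 1-Step added, 15-30 min RT, luminescence read (ATP-based viability).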
The depositor's hits bear a star; i = inactive; ? = inconclusive; · = not tested or not shown. A selection: hits, their analogues and other compounds. The true share with any hit is near 2.3%. Unless noted, calls come from the whole dose curve; as a rule, active = well fitted curve in the direction sought with a large enough effect; inconclusive = small, poorly fitted or top-dose-only effect, or another doubt; inactive = no such curve, though single readings can be large; an effect the other way counts as inactive or inconclusive.

SMILES | ELG1 repair inh | FUS yeast rescue | TRPV1 PAM | TRPV1 agonist | Giardia killer
Cc1ccc(NC(=O)CN(C)CC(=O)Nc2sc3c(c2C(N)=O)CCC3)cc1 | ? | ? | -8 | 21 | 8
CCN(C(=O)c1cc2c(=O)oc3ccc(C)cc3c2s1)c1ccccc1F | · | i | · | · | ·
CCCCCCCCCCn1ccc(=N)cc1 | ? | i | 23 | 4 | 2
COc1ccc(NC(=O)C(c2ccc(C#N)cc2)n2c(=O)c(-c3cc4ccccc4[nH]3)nc3ccccc32)cc1 (stereo not drawn) | · | i | · | · | ·
Cc1ccc(CNC(=O)C2CCN(Cc3nc(-c4ccccc4C)oc3C)CC2)cc1 | · | i | · | · | ·
Cc1cccc(NC(=O)C(c2ccccc2)N2Cc3ccccc3C2=O)c1C (stereo not drawn) | · | i | · | · | ·
CC(C)(C)c1ccc(CC(=O)N2CCC2(C)C(=O)O)cc1 (stereo not drawn) | · | i | · | · | ·
CCCCCCn1c(NCC)nc2c1c(=O)n(C)c(=O)n2C | 5.8µM* | i | -7 | -1 | 13
C/C(=N\Nc1ccc([N+](=O)[O-])cc1)c1ccc(-n2nncc2C)cc1 | 7.3µM* | i | -4 | -3 | -2
CCOC(=O)c1ccc(CNC(=O)CSc2nnc(-c3ccncc3)o2)cc1 | 0% | · | -12 | 11 | 17
Cc1cccc(N2CCN(C(=O)CCn3c(=O)[nH]c4ccccc4c3=O)CC2)c1C | 9.2µM* | i | -1 | ? | 2
COc1ccc(C(=O)Nc2cccc(NC(=O)c3cccs3)c2)cc1OC | 15µM* | i | 10 | 1 | 5
CCCN(CC(=O)Nc1ccccc1C)C(=O)COc1c(C)cccc1C | -6% | i | -3 | 12 | -13
CCc1ccccc1NC(=O)Cn1nnc(-c2nc(-c3ccncc3)no2)c1N | · | i | · | · | ·
CCOC(=O)c1c(CN2CCOCC2)n(-c2ccccc2)c2cc(Br)c(O)cc12 | 23µM* | i | -15 | 17 | 0
N=C1/C(=C\c2coc3ccccc3c2=O)C(=O)N=C2SC(c3ccncc3)=NN12 | ? | ? | -18 | 91* | 10
Cc1ccc(C(=O)Nc2ccccc2C(=O)N2CC3(C)CC2CC(C)(C)C3)cc1 (stereo not drawn) | 23µM* | i | -15 | ? | -3
O=C(O)COc1ccc(/C=N/NC(=O)c2cn(-c3ccccc3)nc2-c2ccccc2)cc1 | -2% | i | 1 | -1 | -3
COc1ccc(-n2nc(C(=O)NCC(=O)NCCc3ccc(OC)c(OC)c3)c3ccccc3c2=O)cc1Cl | 6.5µM* | ? | 11 | 3 | 5
CC(=O)c1ccc(-c2ccc(C(=O)NCC(c3ccc(F)cc3)N3CCOCC3)o2)cc1 (stereo not drawn) | -15% | i | 1 | 0 | 1
CC(=O)c1c(C)[nH]c(C(=O)CSc2nc3ccc(C)cc3[nH]2)c1C | 12µM* | i | -21 | 9 | -9
COc1cccc(N2CCN(CC(=O)Nc3ccc(SC(F)F)cc3)CC2)c1 | -27% | · | -2 | 19 | 17
COc1ccc(NC(=O)Cc2ccc(C)c(C)c2)cc1S(=O)(=O)N1CCCCC1 | 26µM* | · | · | · | 3
Cc1onc(-c2ccccc2)c1C(=O)c1c[nH]c(C(=O)NCc2ccncc2)c1 | 13µM* | i | ? | 10 | 6
O=[N+]([O-])c1ccc(-c2c(O)c3ccccc3c3nc4ccccc4nc23)cc1 | 23µM* | i | 0 | 1 | -27
COc1ccc2c(c1)c1c(c(=O)n(-c3ccccc3)c(=O)n1CC(=O)Nc1ccc(F)cc1)n2C | · | i | · | · | ·
CN(C)S(=O)(=O)N1CCC(n2c(C(F)(F)F)nc3cccnc32)CC1 | · | i | · | · | ·
CC[C@]12c3[nH]c4ccc(Cl)cc4c3CCN1C(=O)[C@@H](CC(=O)NCc1cccc(C(F)(F)F)c1)C[C@@H]2C(=O)N1CCN(C(=O)c2ccco2)CC1 | 13µM* | ? | · | · | 6
Cc1cnc(C(=O)Nc2cccc(-c3nnc4n3CCCCC4)c2)cn1 | -3% | i | -12 | 2 | 2
COc1ccc(-n2c(SCC(=O)Nc3sc4c(c3C#N)CCCC4)nnc2-c2ccccc2OC)cc1 | 26µM* | i | -1 | 1 | 0
